The OligoGym collection

Key:
Experiment in all cases: pooled miR-30 sensor sort-seq; sequence = guide strand
Conditions in all cases: shRNA
[1] = molecular target: C14orf105
[2] = molecular target: C14orf149
[3] = molecular target: C13orf33
[4] = molecular target: C14orf109
Note: reference of the scale not given here.

TTTCTTTTCTAGTACCTGCTTT was tested, and the sensor-assay potency score (higher = more potent) [1] was -0.0807.
TCATCTTCTATTATAAAGCTTG was tested, and the sensor-assay potency score (higher = more potent) [2] was -0.499.
With TACCTCTTGATGTAGCTGCTGA the sensor-assay potency score (higher = more potent) [3] was 0.0733.
For ATAACTGCCAAGCATATAGGGA, the sensor-assay potency score (higher = more potent) [4] was -0.701.
AAAAATAACTGTCCACACCCAA showed a sensor-assay potency score (higher = more potent) [4] of -0.714.
TTCCATACCAGTTTTCTTGTAA showed a sensor-assay potency score (higher = more potent) [1] of 0.252.
